In all, about 110,000 compounds were measured (“z-score”: median about -0.1, highest 2% from about 2 on). The sample as a whole holds a higher share of the highest values than the screen did. Calls of active or inactive are those of the source.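 Rule for the calls: active = z-score in the third read window above 3 or below -3; inactive = the rest.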
These compounds were tested against Metabotropic glutamate receptor 8 (Rattus norvegicus) (UniProt P70579) (assay: rat mGluR8 modulators via GIRK flux, primary screen, cell-based, thallium flux, HTS (AID 488969)). Details: HEK293 rat mGluR8, GIRK (G protein-gated inwardly rectifying potassium channel) thallium flux, FluoZin2; at 10 µM; stronger effect = higher value; submaximal glutamate (EC20) added with thallium.
Metabotropic glutamate receptor 8 (Rattus norvegicus), sequence (P70579 whole entry, looked up): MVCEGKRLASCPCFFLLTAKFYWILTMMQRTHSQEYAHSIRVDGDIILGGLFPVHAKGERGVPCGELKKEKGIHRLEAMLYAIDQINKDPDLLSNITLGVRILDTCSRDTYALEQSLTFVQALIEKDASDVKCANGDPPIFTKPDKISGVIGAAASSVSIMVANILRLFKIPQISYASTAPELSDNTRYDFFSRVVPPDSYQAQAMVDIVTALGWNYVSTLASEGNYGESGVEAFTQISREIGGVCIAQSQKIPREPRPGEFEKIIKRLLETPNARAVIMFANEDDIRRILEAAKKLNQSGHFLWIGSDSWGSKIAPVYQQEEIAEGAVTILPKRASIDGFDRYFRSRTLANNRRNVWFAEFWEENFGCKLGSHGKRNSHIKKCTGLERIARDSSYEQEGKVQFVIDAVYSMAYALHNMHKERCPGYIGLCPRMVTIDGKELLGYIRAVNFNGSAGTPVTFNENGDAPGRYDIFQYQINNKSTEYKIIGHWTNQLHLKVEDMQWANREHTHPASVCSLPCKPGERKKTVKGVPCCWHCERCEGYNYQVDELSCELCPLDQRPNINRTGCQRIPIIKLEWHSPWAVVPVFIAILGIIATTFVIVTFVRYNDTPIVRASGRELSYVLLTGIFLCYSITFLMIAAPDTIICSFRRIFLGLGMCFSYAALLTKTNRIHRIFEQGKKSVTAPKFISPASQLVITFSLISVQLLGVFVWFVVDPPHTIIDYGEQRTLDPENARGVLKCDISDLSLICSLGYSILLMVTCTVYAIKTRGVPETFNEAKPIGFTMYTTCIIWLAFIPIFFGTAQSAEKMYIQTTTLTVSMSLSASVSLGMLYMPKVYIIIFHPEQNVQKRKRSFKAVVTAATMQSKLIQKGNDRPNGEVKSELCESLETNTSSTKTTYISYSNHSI

Structure (SMILES)	z-score
Cc1ccc(S(=O)(=O)N(C)C)cc1NC(=O)COC(=O)CCC(=O)c1ccc(F)cc1	-0.39
Cc1cc2cc(CN(CCN3CCOCC3)C(=O)Nc3ccccc3F)c(=O)[nH]c2cc1C	-0.536
CCOc1ccc(CNc2ncnc(N)n2)cc1	-0.398
CSc1ccn(CCC(=O)O)c(=O)n1	-0.489
O=C(NCC1CCCO1)c1cccc(Br)c1 (centres undefined)	0.348
FC(F)Sc1ccc(NC(=S)NCC2CCCCC2)cc1	-0.233
O=C(CC1Oc2ccccc2NC1=O)NC1CCCC1 (centres undefined)	-0.0976
O=C1NC(=O)C(=C2CCCCCC2)S1	0.367
CC1CCCCN1CCNC(=O)c1ccc2c(=O)n(CCc3ccccc3)c(=O)[nH]c2c1 (centres undefined)	0.188
COc1cc(CC(=O)Nc2ccc3nc(C)sc3c2)cc(OC)c1OC	-0.158
CC(=O)/C=C\c1cn(-c2ncc(C(F)(F)F)cc2Cl)c2ccccc12	-0.119
Cc1cccc(C(=O)N2CCC(Cc3ccccc3)CC2)c1[N+](=O)[O-]	8.23 (active)
CCOC(=O)N1CCN(C(=O)C2CC(c3cc(OC)ccc3OC)=NO2)CC1 (centres undefined)	-0.594
O=C(NC(=S)Nc1ccc(S(=O)(=O)N2CCCC2)cc1)c1cccs1	1.1
COc1ccc2nc(SCC(=O)O)nc(C)c2c1	-0.216
O=c1c2c3c(sc2nc2n1CCCCC2)CCCCC3	8.38 (active)
OCCN1CCN(Cc2cc(Cl)c3cccnc3c2O)CC1	0.225
Cc1oc(C(C)(C)C)cc1C(=O)Nc1cccc(C(=O)O)c1	-2.4
CCOC(=O)Cc1csc(NC(=O)CSc2nnc(C(C)C)n2CC)n1	0.0208
CCC(CC)c1nnc(NC(=O)Oc2ccccc2)s1	-0.366
Cc1ccc(C)c(-c2cc(C(=O)NCc3cccs3)c3ccccc3n2)c1	-0.0338
CCN(CC)CCN1C(=O)c2oc3ccccc3c(=O)c2C1c1ccccc1 (centres undefined)	3.81 (active)

Structure (SMILES)	z-score
Cc1ccc(CSc2ncnc3c2cnn3-c2ccccc2)cc1	0.333
CCNC(=O)C1CCCN1S(=O)(=O)c1ccc(C)cc1 (centres undefined)	-0.513
CCCCOc1ccc(C(=O)N2CCC(C)CC2)cc1	-0.401
CCCCN(CC)CCNC(=O)c1cc2c(=O)n(C)c3ccccc3c2n1C	2.85
O=C(/C=C/c1ccccc1)NC(NC(=S)Nc1cccc(Cl)c1)C(Cl)(Cl)Cl (centres undefined)	1.36
O=C(N/N=C/c1ccc([N+](=O)[O-])s1)c1ccccc1Br	-0.301
Cc1ccccc1C(=O)NC(=S)Nc1ccc(Cc2ccncc2)cc1	-0.501
CCN(CC)S(=O)(=O)c1cccc(NC(=O)COc2ccc(C#N)cc2OC)c1	-0.191
O=C(CC(=O)c1ccccc1O)c1ccc(F)cc1	7.61 (active)
Cc1ccc(-n2c(C)nnc2SCC(=O)N2CCc3ccccc3C2)cc1	-0.994
Oc1ccc(/C=N/NC(=S)NCc2ccco2)cc1	0.806
Cn1nnnc1SCc1nnc(-c2ccc(F)cc2)o1	-0.226
CCN(CC)C(=O)c1ccc(C)c(Br)c1	-0.37
O=C(NC(C(=O)N/N=C/c1c2ccccc2cc2ccccc12)c1n[nH]c(=O)c2ccccc12)c1ccccc1 (centres undefined)	-0.183
O=C1N/C(=C/c2ccc(N3CCCC3)cc2)C(=O)N1c1ccccc1	-0.886
COc1ccc(OC)c(CNC(=O)CCN2C(=O)COc3ccccc32)c1	0.307
CC(=O)/C=C(\C)Nc1ccc(-c2cnc(-c3ccccc3)o2)cc1	0.0863
COC(=O)c1sccc1NC(=O)CSc1cc(Cl)ccc1Cl	-0.165
O=c1c2cc3c(cc2[nH]c(=S)n1Cc1ccco1)OCO3	2.77
Clc1cccc(CSc2nnc(-c3ccccn3)n2Cc2ccco2)c1	3.12 (active)
Cc1cc2c(cc1C)NC(=O)CC(C(F)(F)C(F)(F)C(F)(F)F)=N2	-0.139
CC(C)(Oc1ccc(Cl)cc1)C(=O)NCc1ccncc1	0.181

Structure (SMILES)	z-score
COc1cc(NC(=O)c2ccc(C)cc2)c(OC)cc1NC(=O)CN1CCOCC1	-0.672
Cc1cccc(-c2nc(=S)c3c(o2)CCCC3)c1	0.856
CCCCCCOC(=O)C(C#N)c1nc2ccccc2nc1N1CCN(CC)CC1 (centres undefined)	0.709
Cc1oc(-c2ccccc2)nc1CC(=O)O	-0.979
CCN(CC)S(=O)(=O)c1ccc(/C=C/C(=O)Nc2ccc(F)c(F)c2F)cc1	-0.0872
O=C(N/N=C/c1c[nH]c2ccccc12)C1CC1(c1ccccc1)c1ccccc1 (centres undefined)	-0.618
CCN(CC)C(=O)Oc1ccc2cc(Br)ccc2c1	0.935
CCS(=O)(=O)N1CCN(C(=O)C(c2ccccc2)c2ccccc2)CC1	-0.138
COC(=O)C1(S(=O)(=O)c2cc(Br)cc3c2N(C(C)=O)CC3)CC1	-0.117
COc1ccc(CCN2C(=O)CCC2(C)C(=O)NCc2cccnc2)cc1OC (centres undefined)	-0.282
COc1ccc(Cl)cc1NC(=S)NCCc1c[nH]c2ccccc12	0.142
O=C(NC1CCc2ccccc21)C1CCN(S(=O)(=O)c2ccc(Cl)cc2)CC1 (centres undefined)	2.31
S=c1[nH]ccn1-c1cccc(Cl)c1	2.29
Cc1cccc(CN2C(=O)N/C(=C/c3ccc(C)s3)C2=O)c1	-0.147
Clc1ccc2c(c1)C(C1=NCCN1)c1ccccc1CS2 (centres undefined)	0.865
Cc1cc(OCC(=O)Nc2ccc(F)c(F)c2)nc(C(C)C)n1	0.156
C=CCNC(=S)N/N=C/c1cn(-c2ccccc2)nc1-c1ccc(OC)cc1	-0.184
COC(=O)C(NC(=O)c1ccccc1Cl)(Nc1ncc(S(=O)(=O)c2ccc([N+](=O)[O-])cc2)s1)C(F)(F)F (centres undefined)	-0.242
CCOC(=O)c1cccc(NC(=O)C2CCCN2S(=O)(=O)c2cccc3cccnc23)c1 (centres undefined)	-0.226
COc1ccc(S(=O)(=O)N2CCC(c3cc(-c4cccc5ccccc45)n[nH]3)CC2)cc1	2.15
COC(=O)C1=C(C)NC(=O)NC1c1ccccc1 (centres undefined)	-0.341
COC(=O)c1cc2nc(-c3ccccc3)cc(C)n2n1	0.0407

Structure (SMILES)	z-score
CCCC(=O)Nc1sc2c(c1C(=O)OC)C(C(=O)OC)CC2 (centres undefined)	-0.0731
O=C(Nc1cccc(Cl)c1)Nc1cccc(Cl)c1	0.0262
CN1CCC/C1=C/C=C1\SC(=S)NC1=O	2.4
C/C(=N\NC(=O)c1cc2c(s1)CCC(C)C2)c1ccncc1 (centres undefined)	-0.506
Cc1cccc(NC(=S)NC(=O)c2cc(-c3ccccc3)nc3ccccc23)c1	5.14 (active)
O=C(O)c1cccc(Nc2ncnc3c2cnn3-c2ccccc2)c1	-1.14
CCCCSCCCNC(=O)Nc1cccc(OC)c1	-0.211
CC(C)COC(=O)C(C#N)c1nc2ccccc2nc1N1CCN(Cc2ccccc2)CC1 (centres undefined)	-0.213
COc1ccccc1N1CCN(Cc2ccc(O)c3ncccc23)CC1	-0.0396
O=C(Nc1nc(=O)c2ccccc2s1)c1ccc(Cl)cc1	14.9 (active)
O=C(COC(=O)c1cccc([N+](=O)[O-])c1)NCc1ccc2c(c1)OCO2	-0.0402
COc1ccccc1CNC(=O)CSc1ccc(Br)cc1	0.558
O=C(CN1C(=O)CCS(=O)(=O)c2ccccc21)Nc1cccc(F)c1	-0.608
COc1ccc(C(=O)Nc2nc3ccc4nc(C)sc4c3s2)cc1	-0.0988
CC(C)CN1C(=O)/C(=C/c2cccs2)NC1=S	15.8 (active)
COc1ccccc1-n1c(SCC(=O)NC2CCS(=O)(=O)C2)nc2cc([N+](=O)[O-])ccc21 (centres undefined)	-0.116
Cc1cc(C)nc(/N=C(\N)Nc2cccc([N+](=O)[O-])c2)n1	-1.04
CC1CCCCC1NC(=O)Cn1nnc(-c2ccc(Cl)cc2)n1 (centres undefined)	0.119
O=C(Nc1ccccc1Br)C1CCC(=O)N1Cc1ccccc1Cl (centres undefined)	0.19
O=C1CCCC(=O)C1=C1SCCCS1	-0.18
Cc1c(C(=O)OCC(=O)N2CC(C)OC(C)C2)oc2ccc(Br)cc12 (centres undefined)	-0.32
CN(C)CCCNC(=O)COc1ccc(Br)cc1Cl	0.032

Structure (SMILES)	z-score
Cc1ccc(NC(=O)c2cc(-c3ccccc3)nn2-c2ccccc2)cc1	1.28
COc1cc(NC(=O)c2cc3sccc3n2C)cc(OC)c1	-0.0259
Cc1ccc(C(=O)COC(=O)c2n[nH]c(=O)c3ccccc23)cc1	-0.454
Cc1noc(C)c1CSCC(=O)NC1=NCCS1	-0.333
Cc1ccc(-n2nnnc2SCC(=O)Nc2cccc(NC(=O)c3ccco3)c2)cc1C	1.39
CC(=O)Nc1c(C(=O)N2CCOCC2)cnn1-c1ccc(C)c(C)c1	-0.0497
O=C(NC(=S)NC1CCCCCCCCCCC1)c1cccnc1	-0.0629
Cc1ccc(-c2ccc(C(=O)O)[nH]2)cc1	2.4
C/C(=N/NC(=O)c1ccc(O)cc1)c1cccc([N+](=O)[O-])c1	-0.369
COc1cc(C#CC#CCN2CCCCC2)ccc1O	2.82
CCCn1nc(C(=O)OCC(=O)c2ccc3c(c2)NC(=O)CO3)c2ccccc2c1=O	-1.71
COc1cc(OC)cc(C(=O)NC(=S)N2CCN(c3ccc(C(F)(F)F)cc3[N+](=O)[O-])CC2)c1	4.05 (active)
N#Cc1c(N2CCN(C(=O)c3ccco3)CC2)nc(-c2ccccc2)c2c1CCCC2	-0.665
C1CCC2(CC1)OCC1(CO2)COC2(CCCCC2)OC1	3.83 (active)
C=CCNC(=S)NNC(=O)c1ccccc1	-0.00102
CCNc1nc(NCC)nc(C(=O)Nc2ccccc2)n1	-0.0479
CC(C)CC(NC(=O)c1ccc(Cl)cc1)C(=O)O (centres undefined)	-0.0425
O=C(NC(=S)Nc1cc([N+](=O)[O-])ccc1Cl)c1ccccc1	12.9 (active)
CCOC(=O)c1c(CN(CC)CC)oc2cc(Br)c(O)cc12	-1.27
Cc1ccc(C)c(NC(=S)NNC(=O)c2csc3c2CCCC3)c1	7.26 (active)
CCOC(=O)N1CCN(c2c(F)cc3[nH]c(=S)[nH]c3c2Br)CC1	6.26 (active)
